# Screening data deposited in PubChem by several laboratories.
# Anthrax LF prot: anthrax lethal factor protease inhibition | P15917 | multiplex microsphere protease cleavage assay, LF | inhibition, % at 10 µM | 360,000 tested, 0.12% active
# MazF activator: increases E. coli MazEF RNase cleavage of RNA | activation, % at 20 µM | AID 504720 | P0AE70 | 350,000 tested, 0.32% active | FAM/BHQ RNA-DNA oligo cleavage fluorescence, 5 h; in the data active means activation above about 50%
# Target sequence (P0AE70 whole entry, looked up): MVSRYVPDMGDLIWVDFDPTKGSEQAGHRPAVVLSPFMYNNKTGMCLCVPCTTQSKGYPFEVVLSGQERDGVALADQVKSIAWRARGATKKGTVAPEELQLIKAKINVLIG
# BoNT A protease: inhibitors of Botulinum neurotoxin A light chain protease; multiplex microsphere protease substrate cleavage, flow cytometry; inhibition, % at 10 µM; 360,000 tested, 0.17% active; AID 588499
# Autofluor counter: compound fluorescence in toxin protease inhibitor counterscreen; compound autofluorescence counterscreen, microsphere flow cytometry; stronger effect = higher value; fluorescence intensity (no concentration beside the values); 360,000 tested, 3.1% active; AID 624483; in the data active means fluorescence intensity above about 16000; inconclusive means no clear call, values can overlap the other calls
# Vc quorum ag: quorum light induction in luxS cqsA deficient V. cholerae | V. cholerae BH1578 lux reporter, luminescence, 6 h | activation, % at 18.7 µM | 350,000 tested, 0.16% active; in the data active means activation mostly above about 9.7%, no sharp cut-off; inconclusive means no clear call, values can overlap the other calls; inactive means mostly below about 3.7%
# BoNT-F LC inh: BoNT F light chain protease inhibition; Multiplex microsphere protease cleavage assay, flow cytometry; inhibition, % at 10 µM; 360,000 tested, 0.22% active; AID 588497; in the data active means inhibition above about 35%, passing the limit was not always enough; inconclusive means no clear call, values can overlap the other calls
# A number is an active result; - = inactive; ? = inconclusive; . = not tested or not shown. This is a sample that favours compounds with a hit; in the whole collection about 3.9% have one here. Unless noted, no stated cut-off is given here; in the data, active means inhibition above about 30%; inconclusive means no clear call, values can overlap the other calls; inactive means below that.
SMILES,Anthrax LF prot,MazF activator,BoNT A protease,Autofluor counter,Vc quorum ag,BoNT-F LC inh
O=C(Nc1ccc(-n2cccc2)cc1)C1CC1,-,-,-,-,-,-
O=C(Cn1cncn1)NCc1cccc2ccccc12,-,-,?,22835,-,-
CCOC(=O)C1(CCc2ccccc2)CCN(C(=O)CN2C(=O)CSC2=O)CC1,-,-,-,-,-,-
COc1cc(-c2nn3c(-c4ccccc4)nnc3s2)cc(OC)c1OC,.,-,.,.,-,.
Cc1ccc(C)c(N(C(=O)Cn2nnc(-c3cccs3)n2)C(C(=O)NC2CCCC2)c2ccncc2)c1 (centres undefined),-,-,-,24211,-,-
O=C(CCC1CC(=O)Nc2ccccc21)NCc1ccc(F)cc1 (centres undefined),-,-,-,18975,-,-
Cc1ccn(CCSCC(=O)O)n1,-,-,?,22249,-,-
O=C(NCc1cccnc1)c1ccc2c(c1)OCO2,-,-,?,22188,-,-
C[C@@H]1CN([C@H](C)CO)C(=O)Cc2cc(NC(=O)Nc3ccccc3)ccc2O[C@@H]1CN(C)Cc1ccc2c(c1)OCO2,-,-,-,-,-,-
Cc1cccc(Nc2nc(N)nc(CN3CCN(C)CC3)n2)c1,-,-,-,23797,-,-
CCCCn1nnnc1C1(C)CCC(=O)N1CC(F)(F)F (centres undefined),-,.,-,-,.,-
Cc1onc(-c2ccccc2Cl)c1C(=O)Nc1ccc(-c2cn3cccnc3n2)cc1,-,-,?,16485,-,-
CCc1nc2ccccc2c(NC(=O)CN2CC(C)CC(C)C2)c1C (centres undefined),-,-,-,-,-,-
O=C(Nc1ccnn1C1CCN(Cc2cc(Cl)ccc2O)CC1)C1CC1,-,-,-,-,-,-
CC(C)N(C(=O)[C@H]1C[C@H](CC(=O)NCCCn2ccnc2)C(=O)N2CCc3c([nH]c4ccc(Cl)cc34)[C@]12C)C(C)C,-,-,-,-,-,-
CCCCNCc1cc(Br)c(OCC(=O)N2CCOCC2)c(OC)c1,-,-,-,16518,-,-
CC(C)c1c(C(=O)Nc2ccccc2)c(-c2ccccc2)c(-c2ccc(F)cc2)n1CC[C@@H](O)C[C@@H](O)CC(=O)O,-,.,-,-,-,-
Cc1sc2ncnc(SCC(=O)NC3CC3)c2c1C,-,-,-,24257,-,-
CN(CCCNC(=O)C1CCC(=O)N1Cc1ccccc1Cl)c1ccccc1 (centres undefined),-,-,-,16389,-,-
CSc1ccc(C(=O)C2CCCN(C(=O)c3nonc3C)C2)cc1 (centres undefined),-,-,-,-,-,-
CN(C)S(=O)(=O)c1ccc(C(=O)OCC(=O)Nc2ccccc2OC(F)F)cc1,-,-,-,23884,-,-
NC(=O)C1(N2CCCCC2)CCN(CC(=O)Nc2cc(Cl)ccc2Cl)CC1,-,-,-,24349,-,-
O=C(OCCCN1CCCC1)C1(c2ccccc2)CCCC1,-,-,?,24071,-,-
Nc1oc2ccccc2c1C(=O)Cc1ccccc1O[C@@H]1O[C@H](CO)[C@@H](O)[C@H](O)[C@H]1O,-,-,-,-,-,-
Cc1occc1-c1nc(-c2ccccn2)no1,-,-,-,-,-,?
SMILES,Anthrax LF prot,MazF activator,BoNT A protease,Autofluor counter,Vc quorum ag,BoNT-F LC inh
O=C(c1cc(-c2cccs2)on1)N1CCOCC1,-,-,-,21693,-,-
CCN(CC)Cc1c(O)ccc2occ(C(=O)c3ccccc3)c12,-,-,-,-,-,?
CCN1C(=O)/C(=C/C=C2\N(CC)c3cc(S(=O)(=O)N(C)C)ccc3N2c2ccccc2)SC1=S,38.0,-,88.9,-,-,-
Cc1noc(NS(=O)(=O)c2ccc(NC(=O)COc3ccccc3)cc2)c1C,-,-,-,22340,-,-
Cc1nn(Cc2ccc(Cl)cc2)c(C)c1NC(=O)c1noc2c1CCCCC2,-,-,-,-,-,-
O=C(COC(=O)c1cccc(F)c1)Nc1cccc(S(=O)(=O)N2CCCCC2)c1,-,-,-,-,-,-
COC[C@@H]1CCCN1[C@H]1CS(=O)(=O)N[C@@H]1COCc1ccccc1,-,.,-,-,.,-
CCCCCN(C(=O)CCC(=O)OCCOc1ccccc1Cl)c1c(N)n(CCCC)c(=O)[nH]c1=O,-,-,-,-,-,-
Cc1cccc(-n2c(C)nc3cc(C(=O)NCCN4CCOCC4)ccc32)c1,-,-,-,-,-,-
CCC1(C)Cc2ccccc2-c2nc(NCCO)n(-c3ccc(C)cc3)c(=O)c21 (centres undefined),-,-,-,-,-,-
N#Cc1cccn1-c1nccc(-c2cccs2)n1,-,-,-,-,-,-
CC1(C)C(=O)Nc2ccccc2N1C(=O)COc1ccccc1C#N,-,-,-,-,-,-
